The list is not random: actives were taken first. Their share in the collection is about 2.4%.
D2 antag: HTS Assay for Allosteric Antagonists of the Human D2 Dopamine Receptor: Primary Screen for Antagonists | inhibition, % at 10 µM | HEK293 TREx D2 cells, calcium flux, dopamine EC80 | D(2) dopamine receptor (Homo sapiens), P14416 | AID 485344, 2010 | actives 2% (n = 340,000); in the data active = inhibition above about 30%; inactive = below that, where a call was filed; also: 0% is about no effect
Target sequence (P14416 whole entry, looked up): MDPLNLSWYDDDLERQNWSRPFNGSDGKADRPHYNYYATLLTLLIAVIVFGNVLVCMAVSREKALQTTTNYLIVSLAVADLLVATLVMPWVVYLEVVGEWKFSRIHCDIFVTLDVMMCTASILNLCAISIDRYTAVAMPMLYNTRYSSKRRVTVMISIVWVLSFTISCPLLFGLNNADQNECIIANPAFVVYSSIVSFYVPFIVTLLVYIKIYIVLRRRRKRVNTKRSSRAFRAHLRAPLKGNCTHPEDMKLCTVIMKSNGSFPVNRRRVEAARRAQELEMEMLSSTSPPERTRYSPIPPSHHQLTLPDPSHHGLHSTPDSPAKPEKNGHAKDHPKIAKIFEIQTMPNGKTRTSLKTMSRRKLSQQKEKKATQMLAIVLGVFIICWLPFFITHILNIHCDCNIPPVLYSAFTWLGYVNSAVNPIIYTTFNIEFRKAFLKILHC
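Measurement of antagonist activity uses fluorescent calcium dye in inducible HEK293 T-REx D2 cells: 10 s baseline, compound addition with 180 s read, EC80 dopamine addition with a further 180 s read.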
D2 ag-1: HTS Assay for Allosteric Agonists of the Human D2 Dopamine Receptor: Primary Screen for Agonists; D(2) dopamine receptor (Homo sapiens), P14416; HEK293 T-REx D2 cells, calcium flux agonist mode; activation, % at 2 µM; actives 0.53% (n = 340,000);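 active = activation over 3 SD above normal in the single-dose calcium agonist read, cut at about 30% in these data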; also: 0% is about no effect
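Tetracycline-induced HEK293 Trex cells with D2 receptor force-coupled to calcium signaling, plated overnight at 30 C and loaded with no-wash calcium dye. Calcium flux read kinetically for 180 s after compound addition; responses flag agonists.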
D2 PAM-1: HTS Assay for Positive Allosteric Modulators of the Human D2 Dopamine Receptor: Primary Screen for Potentiators; D(2) dopamine receptor (Homo sapiens), P14416; HEK293 T-REx D2, calcium flux, EC20 dopamine potentiation; potentiation, % at 10 µM; actives 0.34% (n = 340,000); AID 485347, 2010;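 active = potentiation over 3 SD above the plate norm, cut at about 30% in these data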; also: 0% is about no effect
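Tetracycline-induced HEK293 T-REx cells force-coupled to calcium signalling expressed D2; compounds were pin-added after a 10 s baseline, read kinetically 180 s, then an EC20 dopamine challenge followed with a further 180 s calcium read.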
D2 PAM-2: Beta-Arrestin HTS for Positive Allosteric Modulators of the Human D2 Dopamine Receptor: Potentiators | D(2) dopamine receptor (Homo sapiens), P14416 | DiscoveRx D2 beta-arrestin cells, luminescence, 90 min; 100% = 57 uM dopamine signal | potentiation, % (concentration not given with the values) | actives 0.23% (n = 360,000) | AID 624464, 2012; in the data active = potentiation above about 50%; inconclusive = mostly about 30% to 49%
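D2 cells co-treated with compound plus 50 nM dopamine (EC20) for 90 min at 37 deg C to detect potentiation. Beta-arrestin recruitment was read as enzyme-fragment luminescence after 1 h at ambient temperature. Full response was set by 57 uM dopamine.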
D2 ag-2: Beta-Arrestin HTS for Positive Allosteric Modulators of the Human D2 Dopamine Receptor: Agonists; D(2) dopamine receptor (Homo sapiens), P14416; DiscoveRx PathHunter D2 beta-arrestin, luminescence, 90 min; 100% = 57 uM dopamine signal; activation, % (no concentration beside the values); actives 0.084% (n = 360,000); in the data active = activation above about 40%; inconclusive = between about 15% and that limit
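Agonist mode: compounds alone added to overnight-plated D2 PathHunter cells for 90 min at 37 C, with 57 uM final dopamine (EC100) defining full response. Beta-arrestin recruitment detected by chemiluminescent reagent, read after 1 h at ambient temperature.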
Numbers without * were called inactive.

What do the screens show for `CCOc1ccc(NC(=O)CCn2c(=O)[nH]c3ccsc3c2=O)cc1`?
D2 antag: 2; D2 ag-1: 1; D2 PAM-1: 36*; D2 PAM-2: 2; D2 ag-2: 0

What do the screens show for `CCCNS(=O)(=O)c1ccc(OCC(=O)OC)cc1`?
D2 antag: 6; D2 ag-1: 1; D2 PAM-1: -6; D2 PAM-2: 9; D2 ag-2: 2

What do the screens show for `Cc1cccc(C(=O)N[C@H](C(=O)NCCc2ccc(Cl)cc2)C(C)C)c1`?
D2 antag: 38*; D2 ag-1: -1; D2 PAM-1: -12; D2 PAM-2: -2; D2 ag-2: -2

Results for Cc1cccc2c1-c1sc(C(=O)N3CCN(c4ccc(F)cc4)CC3)cc1CO2 ?
D2 ag-1: 0; D2 PAM-1: -6

Results for CCn1c(=O)c(C(=O)NNC(=O)c2cccc(Cl)c2)c(O)c2ccccc21 ?
D2 antag: 12; D2 ag-1: 18; D2 PAM-1: 45*; D2 PAM-2: -3; D2 ag-2: 5

How did Cc1cnc(C(=O)Nc2ccc(S(=O)(=O)N(C(C)C)C(C)C)cc2)cn1 do in these assays?
D2 antag: 27; D2 ag-1: 0; D2 PAM-1: 3; D2 PAM-2: -3; D2 ag-2: 4

What do the screens show for `CN1C(=O)C2CCCCN2c2ccc(C(=O)NCc3ccccc3Br)cc21` (centres undefined)?
D2 PAM-1: 1

What do the screens show for `O=C(CC1C(=O)N(c2ccccc2)C(=O)N1Cc1ccc2c(c1)OCO2)Nc1ccccc1` (centres undefined)?
D2 ag-1: 0; D2 PAM-1: 3

Results for Cc1cc2nc(/C(C#N)=C/c3ccncc3)[nH]c2cc1C ?
D2 antag: 36*; D2 ag-1: 2; D2 PAM-1: -9; D2 PAM-2: -12; D2 ag-2: 2

How did O=C(Nc1nc2cc3c(cc2s1)OCCO3)c1ccc([N+](=O)[O-])o1 do in these assays?
D2 antag: 37*; D2 ag-1: 1; D2 PAM-1: 11; D2 PAM-2: 7; D2 ag-2: 1

Results for Cc1ccc(SCC(=O)OCC(=O)N(C)CC(=O)Nc2ccccc2Cl)cc1C ?
D2 antag: 33*; D2 ag-1: 2; D2 PAM-1: -1; D2 PAM-2: 6; D2 ag-2: 1

Results for COc1cccc(OCC(O)CN2CCN(c3ccc(Cl)cc3)CC2)c1 (centres undefined) ?
D2 antag: -42; D2 ag-1: 7; D2 PAM-1: -17; D2 PAM-2: -26; D2 ag-2: -4

What do the screens show for `CCC(=O)N1CCCc2cc(S(=O)(=O)N3CCC(C(=O)NC4CCC(C)CC4)CC3)ccc21` (centres undefined)?
D2 ag-1: 1; D2 PAM-1: 8

What do the screens show for `N#CC1=C(N)N2C(=C(C#N)C1c1ccc(Br)cc1)Nc1ccccc12` (centres undefined)?
D2 antag: 0; D2 ag-1: 9; D2 PAM-1: 2; D2 PAM-2: 2; D2 ag-2: -4

What do the screens show for `Cn1c(SCC(=O)Nc2ccc3c(c2)CCC3)nnc1C1CC1`?
D2 antag: -9; D2 ag-1: 0; D2 PAM-1: -11; D2 PAM-2: -16; D2 ag-2: -2

Results for Cc1cccc(N2CCN(Cc3nc(-c4ccccc4Cl)oc3C)CC2)n1 ?
D2 antag: 40*; D2 ag-1: 2; D2 PAM-1: -5; D2 PAM-2: -7; D2 ag-2: 3

Results for Cc1cc(S(=O)(=O)Nc2ccc3c(c2)n(C)c(=O)n3C)ccc1F ?
D2 antag: -5; D2 ag-1: 0; D2 PAM-1: 106*; D2 PAM-2: -1; D2 ag-2: -4

Results for C/C=C/c1ccc(OCCCCN2CC(C)CC(C)C2)c(OC)c1 (centres undefined) ?
D2 antag: 38*; D2 ag-1: 0; D2 PAM-1: -25; D2 PAM-2: -16; D2 ag-2: -4

Results for Cc1cccc(-c2nnc(C3CCN(S(=O)(=O)c4cccc(Cl)c4)CC3)o2)c1 ?
D2 ag-1: 0; D2 PAM-1: 13

What do the screens show for `Cc1c(C)c2cccnc2c2ncccc12`?
D2 antag: -39; D2 ag-1: 1; D2 PAM-1: -4; D2 PAM-2: -8; D2 ag-2: -3

How did OCCN1CCN(CC/C=C2/c3ccccc3Sc3ccc(Cl)cc32)CC1 do in these assays?
D2 antag: 73*; D2 ag-1: -1; D2 PAM-1: -12; D2 PAM-2: -24; D2 ag-2: -2

What do the screens show for `COc1ccc(C2=NN(C(=O)CSc3ncccn3)C(c3ccc(C)cc3)C2)cc1` (centres undefined)?
D2 antag: -18; D2 ag-1: -1; D2 PAM-1: 10; D2 PAM-2: -24; D2 ag-2: -2

What do the screens show for `COc1ccc(C(CCN2CCCC(C)C2)c2c(OC)cc(OC)c3c2OC(=O)CC3c2cc(OC)c(OC)c(OC)c2)cc1` (centres undefined)?
D2 antag: 52*; D2 ag-1: 0; D2 PAM-1: -27; D2 PAM-2: -23; D2 ag-2: 2

How did Clc1ccccc1OCCCCN1CCCC1 do in these assays?
D2 antag: -22; D2 ag-1: -1; D2 PAM-1: -18; D2 PAM-2: -26; D2 ag-2: -3

Results for CCC(=O)Nc1ccc(N/C(N)=N/c2nc(C)cc(C)n2)cc1 ?
D2 antag: 2; D2 ag-1: 1; D2 PAM-1: 4; D2 PAM-2: -21; D2 ag-2: -3

How did COc1cccc(CNS(=O)(=O)c2cnc(N)nc2)c1 do in these assays?
D2 ag-1: 2

What do the screens show for `O=C(Nc1ccc(Cl)cc1)C1CCN(c2nc3ccccc3n3cccc23)CC1`?
D2 ag-1: 0; D2 PAM-1: 11

What do the screens show for `COCCN1C=C(C(=O)OC)C(c2cc(Br)c(OC)c(OC)c2)C(C(=O)OC)=C1`?
D2 antag: -3; D2 ag-1: -1; D2 PAM-1: 34*; D2 PAM-2: -14; D2 ag-2: -1

Results for CC(=O)N1CCc2cc(C(=O)CN3CCN(c4cccc(Cl)c4)CC3)ccc21 ?
D2 antag: 73*; D2 ag-1: 54*; D2 PAM-1: -16; D2 PAM-2: -13; D2 ag-2: 10

How did Cc1cc(C)c(NC(=O)CN2c3ccccc3S(=O)(=O)c3ccccc32)c(C)c1 do in these assays?
D2 ag-1: -1
